Measurements reported in PubChem BioAssay (NCI).
About 83,000 compounds went through this panel and 20% of them were active in at least one assay; those are over-represented in the sample as a whole.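 The endpoint reported here, percent growth, reads 100 for growth as untreated, 0 for no net growth and -100 for all cells dead.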 A number with no mark means an inactive call. Active and inactive are the calls of the source.

test system: HS 578T breast; assay: NCI-60 one-dose screen, 48 h (100 = growth as untreated, 0 = no growth, -100 = all killed); conditions: 10 µM unless noted
Procedure: Growth inhibition of the HS 578T human tumor cell line is measured as a screen for anti-cancer activity. Cells are grown in 96 well plates and exposed to the test compound for 48 hours. Compounds are tested at a single concentration, which is 10^-5 M for most compounds. The reported endpoint is percent growth (GI% or GIPRCNT), where numbers from 0 - 100% represent growth inhibition, and numbers from -100% - 0 represent cell death. For example, a value of 40 represents 60% growth inhibition. A value of 0 means no net growth occurred over the course of the experiment. A value of -40 indicates 40% of cells at the beginning of the experiment died by the end of the experiment. A value of -100 means all cells are dead at the end of the experiment.
NCI-60 Human Tumor Cell Lines Screen was performed using the standard one-dose NCI protocol, which is described in more detail at https://dtp.cancer.gov/discovery_development/nci-60/default.htm.
Compounds with GIPRCNT values below 10 were considered active. Activity score was based on GIPRCNT using the following formula: […]
Score is 0 for GIPRCNT values of 100 or above, 50 for GIPRCNT values of 0, and 100 for GIPRCNT values of -100.

Compound | growth
Cc1ncc(C(=O)Nc2ccc(CN3CCN(C)CC3)c(C(F)(F)F)c2)cc1C#Cc1ccc(N)nc1 | -20% (active)
COc1ccc(-c2nn(C(=O)c3cc(OC)c(OC)c(OC)c3)c3cc(N)ccc23)cc1 | 35%
CCN(CC)c1ccc(C2=NN(C(C)=O)C(c3cc(OC)c(OC)c(OC)c3)C2)cc1 (stereo not given) | -12.2% (active)
Cc1nc2cnc(N)c(C#Cc3cncc(C(=O)Nc4ccc(CN5CCN(C)CC5)c(C(F)(F)F)c4)c3)c2nc1C | -20.2% (active)
C=C1C(=O)O[C@H]2[C@H]1CC/C(COC(=O)NCCOCCOCC(=O)Nc1ccc(OC)c(C(N)=O)c1O)=C\CC[C@@]1(C)O[C@@H]21 | 90.1%
CCc1ccc2nc(NC(=O)Cc3csc(NC(=O)c4ccco4)n3)sc2c1 | 31.4%
Cc1nc(/N=C(\N)NC(=O)Nc2ccccc2Cl)sc1C | 13.5%
COc1ccc(-c2cc(-c3ccc(Cl)cc3)c(C#N)c(=O)n2CCCCCC(=O)Nc2ccccc2N)cc1 | 70%
COc1ccc(-c2cnc3ccccc3n2)cc1 | 89.4%
Cc1cc(=O)oc2cc(OC(=O)CN3CCN(C)CC3)ccc12 | 97.9%
Cc1ccc(NC2=C(Cl)C(=O)c3nc(C)ccc3C2=O)cc1 | 27.9%
Cc1oc2nc[nH]c(=O)c2c1C(=O)/C=C/c1ccc(Br)cc1 | 24.3%
O=c1ccn(Cc2cn(-c3c4ccccc4nc4ccccc34)nn2)c(=O)[nH]1 | 94.6%
N[C@@H](Cc1ccccc1)[C@@H](O)C(=O)NCc1ccc(F)cc1 | 104%
COc1c(C2CC(=O)Nc3c2c(C)nn3-c2nc3ccccc3[nH]2)cc2c(c1OC)OCO2 (stereo not given) | 28.3%
O=C(Cc1ccc(F)c(Cl)c1)Nc1cc(C2(C(F)(F)F)CC2)nn1Cc1ccccc1 | 26.2%
O=C(CCN1C(=O)/C(=C/c2ccc(O)cc2)SC1=S)Nc1ccccc1 | 93.3%
COc1c(N2CC3CCCN(C(C)=O)C3C2)c(F)cc2c(=O)c(C(=O)N[C@H]3C(O)[C@@H](O)C(CO)O[C@H]3O)cn(C3CC3)c12 (stereo not given in full) | 105%
O=c1ccc(N=Nc2ccc([N+](=O)[O-])cc2)ccc1O | 34.8%
C=C1CC[C@H](C(C)C)[C@@H]2[C@H]1[C@H]1CC(=C)[C@@H](O)CC[C@@](C)(O)[C@@H]2O1 | 92.4%

Compound | growth
O=C(O)CCC/C=C\C[C@H]1C=CC(=O)/C1=C/C[C@@H](O)CCc1cccc(C(F)(F)F)c1 | 37.6%
OC(c1ccccc1)C(NC(Cc1ccccc1)c1ccccc1)c1ccccc1 (stereo not given) | 92.2%
COc1ccc2c(c1)/C(=C/c1sc(=S)n(Cc3ccco3)c1O)C=N2 | 20.4%
COC(=O)[C@H](C)NC(=O)NC(=O)NC(=O)CI | 114%
O=C1NC(=O)C(c2ccccc2)(c2ccccc2)N1Cc1cn(-c2c3ccccc3nc3ccccc23)nn1 | 83%
CCOc1c(B(O)O)cccc1-c1nc2ccc3[nH]ncc3c2c2c1CCCC2 | 34.5%
CSc1ccc2c(c1)c(CCN)c(C)n2Cc1ccc(Cl)c(Cl)c1 | -39.2% (active)
NC1=NC(c2cccc(Br)c2)c2sc3ccc(Cl)cc3c2N1 (stereo not given) | 104%
CCOC(=O)c1[nH]c(C)c(C(=O)OCc2ccccc2C#N)c1C | 49.1%
CC(C)n1cnc2c(Nc3cccc(Cl)c3)nc(N[C@H]3CCCC[C@@H]3N)nc21 | 66.7%
CC(=O)CC(c1ccccc1)c1c(C)[nH]c2ccccc12 (stereo not given) | 84.6%
COc1ccc2sc3c(NCCCN(C)C)nc4ccccc4c3c(=O)c2c1 | 73%
CCN(CC)CCNC(=O)c1cn2ncnc(Oc3ccc(NC(=O)Nc4ccc(Cl)c(C(F)(F)F)c4)cc3)c2c1C | -44.4% (active)
COC(=O)CCC/C=C\C[C@H]1C=CC(=O)/C1=C/C[C@@H](O)CCc1cccc(C(F)(F)F)c1 | 32.3%
COc1ccc(-c2nc3sc(-c4ccccc4)cn3n2)cc1 | 59.9%
COc1cc(C(=O)/C=C/c2ccc(OCCCCCC[P+](c3ccccc3)(c3ccccc3)c3ccccc3)cc2)cc(OC)c1OC | -6.89% (active)
CNCCCNc1nc2ccccc2c2c(=O)c3cc(OC)ccc3sc12 | 75%
O=C(Nc1c2ccccc2nc2ccccc12)c1ccccc1CN1C(=O)c2ccccc2C1=O | 21%
O=[N+]([O-])c1ccc(Cl)c(-c2cc(CCCCO)on2)c1 | 99.7%
Cc1ccc(-c2nc(N3CCN(CC(=O)Nc4ccc(Cl)c(C(F)(F)F)c4)CC3)c3ccccc3n2)cc1 | 97.2%
